# Article PMC7862700, “An all-to-all approach to the identification of sequence-specific readers for epigenetic DNA modifications on cytosine”
# What was measured:
# Assay in all cases: DAPPL (digital affinity profiling via proximity ligation, sequencing); 10 mM Tris-HCl pH 7.5, 50 mM NaCl, 1 mM DTT, 4% glycerol, room temperature, 30 min; GST-TFs on glutathione beads, 16-mer random dsDNA library, 0.1% formaldehyde crosslink after washing; high values mean tight binding
# [1] = target: T1, FEV (Homo sapiens, UniProt Q99581 1-238); settings: protein: recombinant; tags: N-terminal GST; dsDNA, one strand shown
# T1 sequence: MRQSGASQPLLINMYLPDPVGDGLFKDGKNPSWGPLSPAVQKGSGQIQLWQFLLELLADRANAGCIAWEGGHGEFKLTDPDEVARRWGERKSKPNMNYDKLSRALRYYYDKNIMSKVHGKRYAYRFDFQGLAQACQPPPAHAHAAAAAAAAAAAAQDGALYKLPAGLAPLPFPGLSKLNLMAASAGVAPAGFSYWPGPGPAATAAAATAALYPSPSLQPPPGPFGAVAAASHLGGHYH
# Outline: (§1)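 Binding signal is defined as a hexamer's read frequency for one factor over its frequency for the tag-only sample. To obtain reads, GST-fused human transcription factors were expressed in yeast, captured on glutathione beads, barcoded with DNA and pooled with that sample. Pools met 200 nmole of a 16-mer random double-stranded DNA library in Tris/NaCl/DTT/glycerol buffer for 30 min at room temperature before washing, 0.1% formaldehyde crosslinking, proximity ligation (BsaI/T4 ligase, 1 h, 37 °C), PCR and Illumina NextSeq500 sequencing.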
# [2] = target: ETV5 (Homo sapiens, UniProt P41161 1-510); settings: protein: recombinant; tags: N-terminal GST; dsDNA, one strand shown
# ETV5, sequence (P41161 whole entry): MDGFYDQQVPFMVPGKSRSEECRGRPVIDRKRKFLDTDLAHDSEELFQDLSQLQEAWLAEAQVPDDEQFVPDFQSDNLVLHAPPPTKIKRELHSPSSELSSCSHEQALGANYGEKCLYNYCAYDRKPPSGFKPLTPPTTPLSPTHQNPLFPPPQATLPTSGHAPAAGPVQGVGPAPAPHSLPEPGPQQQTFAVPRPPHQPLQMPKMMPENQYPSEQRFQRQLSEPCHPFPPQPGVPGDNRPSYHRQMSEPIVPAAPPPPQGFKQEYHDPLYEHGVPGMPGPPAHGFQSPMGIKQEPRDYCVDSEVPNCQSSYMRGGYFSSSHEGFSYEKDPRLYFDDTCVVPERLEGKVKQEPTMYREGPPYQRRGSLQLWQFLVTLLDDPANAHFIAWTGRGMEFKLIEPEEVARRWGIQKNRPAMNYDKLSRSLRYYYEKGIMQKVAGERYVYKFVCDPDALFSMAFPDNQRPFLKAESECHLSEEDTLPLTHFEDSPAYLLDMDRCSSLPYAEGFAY
# Outline: as §1
# [3] = target: HSF1 (Homo sapiens, UniProt Q00613 1-529); settings: protein: recombinant; tags: N-terminal GST; chain copies: 3; dsDNA, one strand shown
# HSF1, sequence (Q00613 whole entry): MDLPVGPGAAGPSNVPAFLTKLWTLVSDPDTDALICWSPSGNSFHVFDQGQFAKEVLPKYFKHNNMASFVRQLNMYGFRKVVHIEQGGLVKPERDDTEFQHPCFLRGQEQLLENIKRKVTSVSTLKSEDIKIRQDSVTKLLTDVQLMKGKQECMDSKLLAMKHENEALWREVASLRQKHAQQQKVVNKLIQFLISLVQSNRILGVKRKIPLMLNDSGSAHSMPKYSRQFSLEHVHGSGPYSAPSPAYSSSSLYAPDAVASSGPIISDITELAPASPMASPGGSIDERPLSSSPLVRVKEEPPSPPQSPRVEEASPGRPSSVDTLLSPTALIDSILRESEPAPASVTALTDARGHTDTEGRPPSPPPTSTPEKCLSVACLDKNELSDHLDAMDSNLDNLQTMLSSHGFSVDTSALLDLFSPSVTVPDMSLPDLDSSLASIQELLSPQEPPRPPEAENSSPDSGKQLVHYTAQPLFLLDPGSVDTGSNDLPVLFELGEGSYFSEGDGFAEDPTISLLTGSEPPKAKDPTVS
# Outline: as §1
# [4] = target: T2, SPIC (Homo sapiens, UniProt Q8N5J4 1-248); settings: protein: recombinant; tags: N-terminal GST; dsDNA, one strand shown
# T2 sequence: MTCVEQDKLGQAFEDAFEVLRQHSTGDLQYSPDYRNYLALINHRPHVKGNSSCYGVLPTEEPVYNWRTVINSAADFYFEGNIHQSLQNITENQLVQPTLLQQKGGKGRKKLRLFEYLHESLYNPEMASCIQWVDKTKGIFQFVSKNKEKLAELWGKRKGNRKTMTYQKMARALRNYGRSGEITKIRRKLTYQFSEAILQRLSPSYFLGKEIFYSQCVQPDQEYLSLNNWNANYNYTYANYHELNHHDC
# Outline: as §1
# [5] = target: ELF4 (Homo sapiens, UniProt Q99607 1-663); settings: protein: recombinant; tags: N-terminal GST; dsDNA, one strand shown
# ELF4, sequence (Q99607 whole entry): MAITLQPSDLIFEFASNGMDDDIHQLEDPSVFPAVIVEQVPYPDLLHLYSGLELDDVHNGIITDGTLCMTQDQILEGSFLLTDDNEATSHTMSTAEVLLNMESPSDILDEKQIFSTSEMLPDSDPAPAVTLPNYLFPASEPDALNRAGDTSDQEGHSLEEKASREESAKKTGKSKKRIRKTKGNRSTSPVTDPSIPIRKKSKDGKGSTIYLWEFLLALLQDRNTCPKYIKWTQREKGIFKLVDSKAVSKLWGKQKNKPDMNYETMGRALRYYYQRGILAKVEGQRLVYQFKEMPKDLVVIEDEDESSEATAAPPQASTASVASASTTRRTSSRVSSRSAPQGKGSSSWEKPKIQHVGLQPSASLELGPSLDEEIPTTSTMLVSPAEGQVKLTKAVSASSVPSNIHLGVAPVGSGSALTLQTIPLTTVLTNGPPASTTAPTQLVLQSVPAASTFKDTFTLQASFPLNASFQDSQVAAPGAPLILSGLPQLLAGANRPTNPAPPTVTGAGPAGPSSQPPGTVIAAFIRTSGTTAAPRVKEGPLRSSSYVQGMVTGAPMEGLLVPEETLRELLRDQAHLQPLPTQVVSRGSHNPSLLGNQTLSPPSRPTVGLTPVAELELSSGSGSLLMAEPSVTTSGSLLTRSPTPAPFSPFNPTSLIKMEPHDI
# Outline: as §1
# [6] = target: T3, ELK4 (Homo sapiens, UniProt P28324-2 1-405); settings: protein: recombinant; tags: N-terminal GST; dsDNA, one strand shown
# T3 sequence: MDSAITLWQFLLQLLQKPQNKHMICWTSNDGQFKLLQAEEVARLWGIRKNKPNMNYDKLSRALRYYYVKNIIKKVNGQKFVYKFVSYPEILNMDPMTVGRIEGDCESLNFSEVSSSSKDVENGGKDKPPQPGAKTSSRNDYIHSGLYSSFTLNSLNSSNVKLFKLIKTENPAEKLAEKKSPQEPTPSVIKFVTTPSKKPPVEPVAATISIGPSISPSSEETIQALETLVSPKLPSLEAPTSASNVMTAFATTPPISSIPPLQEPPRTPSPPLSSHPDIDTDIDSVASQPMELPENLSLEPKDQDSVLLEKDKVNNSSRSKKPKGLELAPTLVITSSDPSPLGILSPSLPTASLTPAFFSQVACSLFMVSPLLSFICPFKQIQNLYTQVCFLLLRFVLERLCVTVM
# Outline: as §1
# [7] = target: T4, ETV2 (Homo sapiens, UniProt O00321 1-342); settings: protein: recombinant; tags: N-terminal GST; dsDNA, one strand shown
# T4 sequence: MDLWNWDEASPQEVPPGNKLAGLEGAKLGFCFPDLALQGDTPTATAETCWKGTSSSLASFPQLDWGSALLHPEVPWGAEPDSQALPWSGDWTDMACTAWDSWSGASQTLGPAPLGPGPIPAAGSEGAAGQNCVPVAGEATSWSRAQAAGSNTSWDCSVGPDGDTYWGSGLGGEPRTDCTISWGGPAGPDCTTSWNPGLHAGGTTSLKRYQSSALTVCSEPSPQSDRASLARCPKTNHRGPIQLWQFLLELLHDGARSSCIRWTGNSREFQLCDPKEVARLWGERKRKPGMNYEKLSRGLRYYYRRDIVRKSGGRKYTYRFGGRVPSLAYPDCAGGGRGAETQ
# Outline: as §1
# [8] = target: T5, ELF3 (Homo sapiens, UniProt P78545 1-371); settings: protein: recombinant; tags: N-terminal GST; dsDNA, one strand shown
# T5 sequence: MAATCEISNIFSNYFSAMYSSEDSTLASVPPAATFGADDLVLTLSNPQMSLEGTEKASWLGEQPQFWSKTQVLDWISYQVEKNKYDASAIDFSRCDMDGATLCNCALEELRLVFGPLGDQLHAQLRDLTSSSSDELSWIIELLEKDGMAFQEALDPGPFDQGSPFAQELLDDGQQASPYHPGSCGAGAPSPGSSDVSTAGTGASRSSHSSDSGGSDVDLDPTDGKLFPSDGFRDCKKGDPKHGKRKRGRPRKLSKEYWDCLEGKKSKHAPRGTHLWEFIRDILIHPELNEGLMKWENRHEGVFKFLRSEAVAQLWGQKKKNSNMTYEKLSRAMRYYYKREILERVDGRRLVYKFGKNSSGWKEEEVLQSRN
# Outline: as §1
# [9] = target: CRX (Homo sapiens, UniProt O43186 1-299); settings: protein: recombinant; tags: N-terminal GST; dsDNA, one strand shown
# CRX, sequence (O43186 whole entry): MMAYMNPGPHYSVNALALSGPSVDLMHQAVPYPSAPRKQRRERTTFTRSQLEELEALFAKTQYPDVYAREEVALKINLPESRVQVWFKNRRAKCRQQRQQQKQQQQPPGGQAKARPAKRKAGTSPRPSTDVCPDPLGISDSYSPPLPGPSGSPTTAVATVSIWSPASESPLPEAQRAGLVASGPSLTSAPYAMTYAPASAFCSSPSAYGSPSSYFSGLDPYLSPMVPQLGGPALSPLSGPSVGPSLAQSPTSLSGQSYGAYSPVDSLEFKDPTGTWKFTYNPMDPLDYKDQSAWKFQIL
# Outline: as §1
# [10] = target: ETV1 (Homo sapiens, UniProt P50549 1-477); settings: protein: recombinant; tags: N-terminal GST; dsDNA, one strand shown
# ETV1, sequence (P50549 whole entry): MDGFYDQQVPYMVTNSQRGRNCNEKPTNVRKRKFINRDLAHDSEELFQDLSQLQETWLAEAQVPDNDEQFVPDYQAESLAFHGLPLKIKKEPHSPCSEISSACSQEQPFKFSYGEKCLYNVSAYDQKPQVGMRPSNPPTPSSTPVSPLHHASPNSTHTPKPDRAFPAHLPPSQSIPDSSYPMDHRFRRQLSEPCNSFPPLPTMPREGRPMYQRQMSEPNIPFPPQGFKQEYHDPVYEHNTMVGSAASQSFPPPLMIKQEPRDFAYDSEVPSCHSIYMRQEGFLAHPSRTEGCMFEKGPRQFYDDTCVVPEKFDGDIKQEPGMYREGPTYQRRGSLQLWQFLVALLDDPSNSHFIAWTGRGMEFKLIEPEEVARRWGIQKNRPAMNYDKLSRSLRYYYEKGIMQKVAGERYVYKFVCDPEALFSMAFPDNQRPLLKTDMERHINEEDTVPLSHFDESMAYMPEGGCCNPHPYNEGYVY
# Outline: as §1
sequence,measurement,setting,value
CTCTGT,binding signal,[1],"1.39 fold enrichment (6-mer frequency, TF over GST control)"
same,binding signal,[2],"1.42 fold enrichment (6-mer frequency, TF over GST control)"
same,binding signal,[3],"1.15 fold enrichment (6-mer frequency, TF over GST control)"
same,binding signal,[4],"1.5 fold enrichment (6-mer frequency, TF over GST control)"
same,binding signal,[5],"1.33 fold enrichment (6-mer frequency, TF over GST control)"
same,binding signal,[6],"1.5 fold enrichment (6-mer frequency, TF over GST control)"
same,binding signal,[7],"1.39 fold enrichment (6-mer frequency, TF over GST control)"
same,binding signal,[8],"1.4 fold enrichment (6-mer frequency, TF over GST control)"
same,binding signal,[9],"1.18 fold enrichment (6-mer frequency, TF over GST control)"
same,binding signal,[10],"1.43 fold enrichment (6-mer frequency, TF over GST control)"
